Measurements from publication PMC7819943, “Rice protein-binding microarrays: a tool to detect cis-acting elements near promoter regions in rice”.
In all, about 35,000 sequences were measured (“fluorescence intensity (a.u.)”: median about 10,000, highest 2% from about 52,000 on). This is one part of a sample in which the highest values are shown more often than they occur.

Biological target: T1, OsWOX13 (Oryza sativa, UniProt Q5QMM3 1-267)
T1 sequence: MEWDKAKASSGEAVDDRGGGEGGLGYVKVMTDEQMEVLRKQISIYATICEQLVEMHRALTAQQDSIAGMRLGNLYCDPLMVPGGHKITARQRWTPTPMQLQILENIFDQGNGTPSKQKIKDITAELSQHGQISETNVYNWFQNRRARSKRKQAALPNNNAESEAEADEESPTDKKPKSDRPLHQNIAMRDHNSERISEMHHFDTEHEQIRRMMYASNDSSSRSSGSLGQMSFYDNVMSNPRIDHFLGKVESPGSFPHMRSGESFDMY
Assay: protein-binding microarray (RPBM); PBS, 2% BSA, 51.3 ng/ul salmon testes DNA, 50 uM zinc acetate, 200 nM TF, 25 C, 1 h; high values mean tight binding
Conditions: protein: recombinant; tags: N-terminal polyhistidine and DsRed monomer fusion (pET32a); label: CyDye5-dUTP incorporated in the synthesized complementary strand; 3' TTTTT single-stranded linker to array surface; dsDNA, one strand shown
Summary of the method: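 The binding signal is fluorescence intensity per feature, in arbitrary units, read on an Axon 4000B scanner. Polyhistidine- and DsRed-tagged transcription factors (N-terminal fusions) from E. coli BL21-CodonPlus were purified on Ni–NTA and applied at 200 nM for 1 h at 25 °C to a double-stranded, BSA-blocked custom Agilent array in buffer with 50 µM zinc acetate.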

Sequence | binding signal
CCACTAACAGTCTAACAACATGATAAGGCCTCCGCAACCACGGAGTCACCTAGTGCAG | 3920 fluorescence intensity (a.u.)
CTTCTGATAACAACTGATTAGAAACTATGTTAATTTGATGCGGAGTCACCTAGTGCAG | 31100 fluorescence intensity (a.u.)
TTTGGGTGTTAGTGTCTTAATTAGTGTGTGAGCCCCATCCCGGAGTCACCTAGTGCAG | 3790 fluorescence intensity (a.u.)
GAGAGACGGTTTAATCAAGGAGCAGTTGATGGGAGAGGCGCGGAGTCACCTAGTGCAG | 4550 fluorescence intensity (a.u.)
TAACAAACTATTCCTAATTAATAGATAAACTGCCATGCCGCGGAGTCACCTAGTGCAG | 8390 fluorescence intensity (a.u.)
TAAATTTATAGTCAATTGTAGCATGAGCTCTAATAAACTGCGGAGTCACCTAGTGCAG | 4880 fluorescence intensity (a.u.)
ATAGATGAAGAATAAATATGATTGGTAGAGAAGAGAGATGCGGAGTCACCTAGTGCAG | 25600 fluorescence intensity (a.u.)
CAGGTGTGATTGAAGTGATGTACTCAACTTACACCCGGGCCGGAGTCACCTAGTGCAG | 54400 fluorescence intensity (a.u.)
AATTGCTGTTGATTTGCCACTACCACTCTCCCCAACAAGTCGGAGTCACCTAGTGCAG | 6370 fluorescence intensity (a.u.)
TAAGTAATTATTAATTCTTTTCCTATCATTTGATTTATTGCGGAGTCACCTAGTGCAG | 11700 fluorescence intensity (a.u.)
GACAAGATCAGTCCTAATTATATATATGTTTTACCTTCTACGGAGTCACCTAGTGCAG | 4490 fluorescence intensity (a.u.)
TTTTATAATTATATAGCACACCCCACTTCACACGCATATCCGGAGTCACCTAGTGCAG | 15300 fluorescence intensity (a.u.)
AATATTAGTATTAATTGATAAAAGTTCGTCACGCGAGTTACGGAGTCACCTAGTGCAG | 18200 fluorescence intensity (a.u.)
ATCATAATGTGTATGCATGATTAGAGGGCGCAAATTTGTACGGAGTCACCTAGTGCAG | 14600 fluorescence intensity (a.u.)
GAATCTATTGAGCCTAATTAATCCATGATTAGCCTATGTGCGGAGTCACCTAGTGCAG | 7730 fluorescence intensity (a.u.)
CCATCACATCCGTTGGCCTAATTGATTTGTGAAGCATCAACGGAGTCACCTAGTGCAG | 4240 fluorescence intensity (a.u.)
TGATAATTTTAAATTAAATAAGTAAATTTCAGAAAACTATCGGAGTCACCTAGTGCAG | 29700 fluorescence intensity (a.u.)
GATAGATAGATAGATACATACACACAAACATAAGTAGCTACGGAGTCACCTAGTGCAG | 19100 fluorescence intensity (a.u.)
TTTTGATTGACAGCGGAAATTACTCGATATTGTTCTTCAACGGAGTCACCTAGTGCAG | 64300 fluorescence intensity (a.u.)
TAAATTGGCTATTACATTAGTTATAAATGATTTGGAGCTACGGAGTCACCTAGTGCAG | 34400 fluorescence intensity (a.u.)
CGTCTAATTAAGCGTAGACGATCTGATTCGCTAGCTCGCACGGAGTCACCTAGTGCAG | 10600 fluorescence intensity (a.u.)

Sequence | binding signal
GATTAATTAGATTTAATAAATTCATCTCGCAGTTTACAGGCGGAGTCACCTAGTGCAG | 62200 fluorescence intensity (a.u.)
ACATGATAGACTAATGAGTAGATTGTTGTCCTAATTAGCTCGGAGTCACCTAGTGCAG | 54100 fluorescence intensity (a.u.)
TTGATATTCTTTATATGATTATATAGGATTGGTCTCCCTCCGGAGTCACCTAGTGCAG | 3530 fluorescence intensity (a.u.)
AGAGTTCTGATTGAATTTGAACAGAAGCGGTGCTTTTGGACGGAGTCACCTAGTGCAG | 38800 fluorescence intensity (a.u.)
TGTATTTGATTGAAACTGTTCATACTATAAACATGCTGGGCGGAGTCACCTAGTGCAG | 57900 fluorescence intensity (a.u.)
TTGATTTGGTTGATTGCCTCCTTCGTTCGTCCACGCTCAACGGAGTCACCTAGTGCAG | 57100 fluorescence intensity (a.u.)
CAGATAATTAGCTACCTGTTTAATAGATCATCTTGATCATCGGAGTCACCTAGTGCAG | 53400 fluorescence intensity (a.u.)
GTCGAAAATTATATCGGAATTAGCAGAGTGTGGCATAGCACGGAGTCACCTAGTGCAG | 4260 fluorescence intensity (a.u.)
GATGTTAAGTTTTGGGCATATGATTGAATTGTCTTATATACGGAGTCACCTAGTGCAG | 4180 fluorescence intensity (a.u.)
TAAAATTGCATGTGATCATTTTGTAAGCTAAACTTTTATTCGGAGTCACCTAGTGCAG | 11600 fluorescence intensity (a.u.)
ACGGTGTGATTAATTACGTCGCGATCATGTTGTGCTAATCCGGAGTCACCTAGTGCAG | 32500 fluorescence intensity (a.u.)
CTATCATATTGACAGCTTTGTAATTGCTTTTGACAGGTTCCGGAGTCACCTAGTGCAG | 26400 fluorescence intensity (a.u.)
ATTAATTGATGCTTTGCTTGATTACTTGAGTCAGATCCAGCGGAGTCACCTAGTGCAG | 63200 fluorescence intensity (a.u.)
TGCCATTGTCAATCTCTCTGCTCTCCTCATGTAACTGATGCGGAGTCACCTAGTGCAG | 3180 fluorescence intensity (a.u.)
GTTGATTTCACGACCTGCTCGCTGAGGAATGGAGGTCCAGCGGAGTCACCTAGTGCAG | 3180 fluorescence intensity (a.u.)
ATGGCTAATTATGGACTAATTAGACTCAAAAGATTCGTTTCGGAGTCACCTAGTGCAG | 19800 fluorescence intensity (a.u.)
AATAAAACTTACATGAGTTAATTGAGTGAGAAATTAATTCCGGAGTCACCTAGTGCAG | 4550 fluorescence intensity (a.u.)
GGCAATCAATCAACCAATCACCAGCTTACAATTCGGCCACCGGAGTCACCTAGTGCAG | 59300 fluorescence intensity (a.u.)
CAATAAATTTGAATAGCAATTGGTATATGTCATATCTGGTCGGAGTCACCTAGTGCAG | 14900 fluorescence intensity (a.u.)
AAACTTTAATTTATCAACCATAAAAGAAACAATTAGAAGGCGGAGTCACCTAGTGCAG | 6940 fluorescence intensity (a.u.)
GAAATTATTTGAAATTTTGACTGATTTTGAATGAATTTGACGGAGTCACCTAGTGCAG | 15200 fluorescence intensity (a.u.)
